HNF4A DNA FP = change in binding of human HNF4 alpha to DNA. HNF4a-FITC DNA binding, fluorescence polarization, 1 h. P41235. actives 0.3% (n = 360,000). activity change, % at 10 µM; in the data active = activity change above about 30%, passing the limit was not always enough
Target sequence (P41235 whole entry, looked up): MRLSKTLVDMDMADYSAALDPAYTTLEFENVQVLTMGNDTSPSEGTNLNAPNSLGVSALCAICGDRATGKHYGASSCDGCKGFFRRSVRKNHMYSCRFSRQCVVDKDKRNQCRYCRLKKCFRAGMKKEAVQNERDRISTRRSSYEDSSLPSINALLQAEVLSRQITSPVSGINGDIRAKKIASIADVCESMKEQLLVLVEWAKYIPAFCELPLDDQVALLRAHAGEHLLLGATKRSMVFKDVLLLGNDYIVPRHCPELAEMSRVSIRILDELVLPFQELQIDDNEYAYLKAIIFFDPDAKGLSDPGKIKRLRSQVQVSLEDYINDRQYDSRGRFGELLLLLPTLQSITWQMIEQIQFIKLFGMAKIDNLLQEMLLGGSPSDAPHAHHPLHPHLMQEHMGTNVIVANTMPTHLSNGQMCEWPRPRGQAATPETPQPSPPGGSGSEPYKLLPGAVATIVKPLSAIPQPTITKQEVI
IDE inh = inhibitors of human insulin-degrading enzyme in cells; P14735; HEK cells, FAbetaB cleavage, fluorescence polarization; inhibition, % at 5.59 µM; actives 0.41% (n = 320,000);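 active = percent inhibition above the average of all tested compounds plus 3 SD, set per screening campaign, cut at about 16% in these data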;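 note: IDE supplied by intact live HEK cells; FP after avidin binding of uncleaved biotin substrate so inhibition keeps polarization high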
IDE cell activ = boosts human insulin-degrading enzyme activity in HEK cells. P14735. FAbeta-B cleavage, fluorescence polarization; 0% vehicle, 100% cell-free pure enzyme wells. activation, % at 5.96 µM. actives 0.073% (n = 340,000). AID 493087;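 active = activation above the mean of all tested compounds plus 3 SD, set per screening campaign, cut at about 17% in these data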
TPT1 inhibitor = C. albicans TPT1 enzyme inhibition | recombinant caTPT1, FP RNA substrate dephosphorylation | inhibition, % at 5 µM | actives 0.81% (n = 300,000) | AID 1962;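 active = inhibition above the mean of all tested compounds plus 3 SD, set per screening campaign, cut at about 24% in these data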
CRFBP-R2 agonist = agonists of human CRF-binding protein/CRF-R2 receptor complex; HEK293 CRF-R2/CRF-BP, calcium dye fluorescence (FLIPR); percent of saturating CRF peptide response; activation, % at 13.2 µM; actives 0.46% (n = 350,000);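 active = activation of at least 50%, plus an integration ratio under a set limit after plate pattern correction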
caTPT1 confirm = confirmation of Candida albicans TPT1 inhibitors; shares compounds with TPT1 inhibitor; recombinant caTPT1, fluorescence polarization, RNase T1 coupled; inhibition, % at 5 µM; actives 74% (n = 2,400);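 active = inhibition above the primary screen limit, the mean inhibition of all tested compounds plus 3 SD, cut at about 25% in these data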
RNase T1 inh = RNase T1 inhibition in TPT1 counter-screen | AID 2153 | actives 83% (n = 2,400) | shares compounds with TPT1 inhibitor | inhibition, % at 5 µM | RNase T1 cleavage, fluorescence polarization, 1536-well;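 active = inhibition above the solvent-only control well mean plus 3 SD, limit set per screening run, cut at about 23% in these data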;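 note: inhibitors block cleavage so intact labeled substrate keeps polarization high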
Target sequence (P00651 whole entry, looked up): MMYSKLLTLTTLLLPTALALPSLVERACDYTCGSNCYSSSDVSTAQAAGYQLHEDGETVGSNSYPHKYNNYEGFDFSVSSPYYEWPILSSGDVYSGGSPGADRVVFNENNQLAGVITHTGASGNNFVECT
IDE cell inh cf = confirmation of human insulin-degrading enzyme inhibitors in cells; shares compounds with IDE inh; HEK cells, FAbetaB cleavage, fluorescence polarization; inhibition, % at 5.59 µM; actives 51% (n = 1,200); AID 435028;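 active = mean inhibition across triplicate wells above the cutoff set by the earlier primary insulin-degrading enzyme screen, cut at about 16% in these data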
HEK cytotox = HEK cell cytotoxicity, counter-screen for IDE inhibitors. actives 28% (n = 1,200). inhibition, % at 5.59 µM. shares compounds with IDE inh. HEK293 cytotoxicity, ATP luminescence; in the data active = inhibition above about 22%
HNF4a DNA conf = change in binding of human HNF4 alpha to DNA, retest; shares compounds with HNF4A DNA FP; HNF4A-FITC DNA binding, fluorescence polarization, 1 h; activity change, % at 12.5 µM; actives 99% (n = 210); call rule not given here
Each line names hits and unclear results; the compound was inactive in the other large screens (follow-up assays come after a bar, where shown). The list is not random: actives were taken first. Their share in the collection is about 1.4%.

CCCNC(=O)Cn1c(=O)/c(=C\c2ccc(-c3ccc([N+](=O)[O-])cc3)o2)s/c1=C\C(=O)C(C)(C)C	IDE inh 20.5, TPT1 inhibitor 108.5, CRFBP-R2 agonist 355.8 | caTPT1 confirm 99.0 | RNase T1 inh 98.6 | IDE cell inh cf 77.3 | HEK cytotox inactive
CN1c2cccc3cccc(c23)N(C)C1c1cccs1	none
CCN1C(=O)/C(=C/C=C2\N(CC)c3cc(S(=O)(=O)N(C)C)ccc3N2c2ccccc2)SC1=S	IDE inh 18.1, TPT1 inhibitor 135.7, CRFBP-R2 agonist 73.1 | caTPT1 confirm 94.1 | RNase T1 inh 93.7 | IDE cell inh cf 73.9 | HEK cytotox 32.1
CCOC(=O)C1=C(c2ccccc2)N=c2s/c(=C\c3cccc(O)c3)c(=O)n2C1c1cccs1 (configuration not stated)	none
Cc1ccc(NC(=O)CCCC(=O)O)c(-c2nc3ccccc3[nH]c2=O)c1	none
N=C1/C(=C/c2cccn2Cc2ccc(F)cc2)C(=O)N=C2SC=CN12	none
Cc1c(O)c2c3c(cccc3c1O)C(=O)N(c1ccccc1)C2=O	IDE inh 60.3, TPT1 inhibitor 39.2, CRFBP-R2 agonist 168.4 | caTPT1 confirm 27.4 | RNase T1 inh 39.7 | IDE cell inh cf 86.6 | HEK cytotox inactive
CCC1=NN2C(=N)/C(=C\c3ccc(SCc4ccco4)o3)C(=O)N=C2S1	IDE inh 22, TPT1 inhibitor 48 | caTPT1 confirm 29 | RNase T1 inh 43 | IDE cell inh cf inactive | HEK cytotox inactive
Fc1cccc(Cc2c(-c3ccco3)nc3c(Cl)cc(C(F)(F)F)cn23)c1	none (no result: IDE inh, IDE cell activ, TPT1 inhibitor, CRFBP-R2 agonist)
COc1cc(/C=C(\C#N)C(=O)NCCc2ccccc2)cc(OC)c1O	IDE inh 44, TPT1 inhibitor 76, CRFBP-R2 agonist 67 | caTPT1 confirm 104 | RNase T1 inh 106 | IDE cell inh cf 76 | HEK cytotox inactive
N#C/C(=C\c1ccc(N2CCOCC2)o1)C(=O)Nc1ccc(O)cc1	IDE inh 59, TPT1 inhibitor active, CRFBP-R2 agonist 125 (no result: IDE cell activ) | caTPT1 confirm 194 | RNase T1 inh 176 | IDE cell inh cf 66 | HEK cytotox inactive
Cc1ccc(C(=O)/C=C/N(C)C)o1	none
CS(=O)(=O)Oc1ccc2c(c1)O/C(=C\c1cccnc1)C2=O	none
CSC1=NSC2=NC(=O)/C(=C/c3coc4ccccc4c3=O)C(=N)N12	IDE inh 71.5, TPT1 inhibitor 51.6, CRFBP-R2 agonist 313.1 | caTPT1 confirm 59.8 | RNase T1 inh 62.1 | IDE cell inh cf 45.0 | HEK cytotox inactive
CCOc1cccc(C2C(C(=O)c3ccc(C)o3)=C(O)C(=O)N2Cc2ccncc2)c1 (configuration not stated)	none
COCCNC(=O)/C(C#N)=C/c1cc(Br)c(O)c(OC)c1	none
N#C/C(=C/c1ccc(N2CCOCC2)o1)c1nc2ccccc2[nH]1	IDE inh 36, TPT1 inhibitor 180, CRFBP-R2 agonist 128 | caTPT1 confirm 164 | RNase T1 inh 152 | IDE cell inh cf 26 | HEK cytotox 28
O=C(NCCc1ccc(C(F)(F)F)cc1)c1ccc(Cl)nc1	none
CC(C)c1ccc(N2CC(C)(C)C2=O)cc1	none
COc1ccc(NC(=O)/C(C#N)=C/c2ccc(Br)o2)cc1	none
CNC(=O)c1c(NC(=O)c2ccc(S(=O)(=O)N3CCCC3)cc2)sc2c1CCN(C(C)C)C2	IDE inh 43.5, TPT1 inhibitor 148.0 (no result: HNF4A DNA FP, IDE cell activ, CRFBP-R2 agonist) | caTPT1 confirm 153.1 | RNase T1 inh 145.2 | IDE cell inh cf inactive | HEK cytotox inactive
O=C1N/C(=N\S(=O)(=O)Cc2ccccc2)S/C1=C/c1cc([N+](=O)[O-])ccc1O	IDE inh 39.7, TPT1 inhibitor 68.5, CRFBP-R2 agonist 104.0 | caTPT1 confirm 75.2 | RNase T1 inh 80.1 | IDE cell inh cf 75.0 | HEK cytotox inactive
COc1cc(/C=N/N2C(=O)CSC2=S)ccc1O	IDE inh 26, TPT1 inhibitor 28 | caTPT1 confirm 28 | RNase T1 inh 40 | IDE cell inh cf 44 | HEK cytotox inactive
COc1ccc(OC)c(NC(=O)C2CCN(c3cc(-c4ccccc4)nc4ncnn34)CC2)c1	none
O=C(CN1CCN(c2ccccn2)CC1)Nc1cccc(Br)c1	none
CCCCNC(=O)C1C(c2ccc(C(F)(F)F)cc2)=Nc2ccccc2N1C(=O)C1CCN(C(C)=O)CC1 (configuration not stated)	none (no result: IDE inh, IDE cell activ, TPT1 inhibitor, CRFBP-R2 agonist)
O=C1c2ccccc2S(=O)(=O)c2cc(N3CCOCC3)ccc21	HNF4A DNA FP 44.5, TPT1 inhibitor 33.7 | caTPT1 confirm 34.8 | RNase T1 inh 45.8 | HNF4a DNA conf 50.4
COc1ccc(-n2sc3ccc(F)cc3c2=O)cc1	IDE inh 58 (no result: TPT1 inhibitor) | IDE cell inh cf 35 | HEK cytotox 81
CC(Sc1n[nH]c(-c2cccs2)n1)C(=O)Nc1ccc(C(N)=O)cc1 (configuration not stated)	none (no result: TPT1 inhibitor)
COc1ccc(/C=N/n2cncn2)cc1Cn1cc([N+](=O)[O-])cn1	none (no result: IDE cell activ)
Cc1cc(/C=C2/C(=O)N(C)C(=S)N2C)ccc1N1CCCC1	IDE inh 26.3, TPT1 inhibitor 158.8, CRFBP-R2 agonist 80.8 | caTPT1 confirm 154.9 | RNase T1 inh 141.7 | IDE cell inh cf 51.5 | HEK cytotox inactive
CC(=O)N1CC2(NC(=O)c3ccccc3N2)c2ccccc21 (configuration not stated)	none
CSc1nsc(/C=C/Nc2ccc(Cl)cc2)c1C#N	HNF4A DNA FP 40.4, TPT1 inhibitor 31.5 | caTPT1 confirm 69.8 | RNase T1 inh 81.8 | HNF4a DNA conf 60.9
O=C1Nc2cccnc2N(C(=O)CCl)c2ccccc21	none
